# Assay results taken from PubChem BioAssay (NCATS).
# Where “and” joins values, the source holds several entries; their conditions need not be identical. Identical values can stand only once. Records with an inconclusive call do not appear. Some compounds were tested as several samples or in several runs, with calls that do not always agree. Calls of active or inactive are those of the source. Calls follow the shape of the dose curve; as a rule, active = well fitted curve in the direction sought with a large enough effect; inconclusive = small, poorly fitted or top-dose-only effect, or another doubt; inactive = no such curve, though single readings can be large; an effect the other way counts as inactive or inconclusive.
# Experiment: P-glycoprotein substrates identified in KB-8-5-11 adenocarcinoma cell line, qHTS therapeutic library screen (AID 1346987); also: nearly all actives have a fitted effect of over 65% in size; as to activity change, negative = cytotoxicity: % is scaled to controls: 0 for no effect and ±100 for the full control effect
# Conditions: KB-8-5-11 (P-gp overexpressing) viability, CellTiter-Glo, 72 h; series mostly up to 44.5 µM; activity change, negative = cytotoxicity: at the top concentration
# Method in brief: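 In this qHTS, P-gp-rich KB-8-5-11 cells received library compounds across a concentration range. Viability was quantified by luminescence after 72 h at 37 degree C.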
# Potency is read from the fitted curve at half-maximal effect.
SMILES,outcome,Potency,"activity change, negative = cytotoxicity"
N#CC(c1ccnc(NCCc2cccnc2)n1)c1nc2ccccc2s1 (stereo not drawn),inactive,–,–
Cn1c(=O)c(-c2c(Cl)cccc2Cl)cc2cnc(Nc3cccc(C(=O)O)c3)nc21,–,inactive and 4.61 µM (active),–
C[C@@H]1CCO[C@H]2Cn3cc(C(=O)NCc4ccc(F)cc4F)c(=O)c(O)c3C(=O)N12,–,–,-21.2% (inactive)
CN1CCC(COc2cnc(-c3cccc(Cn4nc(-c5cccc(C#N)c5)ccc4=O)c3)nc2)CC1,–,inactive and 16.4 µM (active),–
CNC(=O)c1cc(Oc2ccc(NC(=O)Nc3ccc(Cl)c(C(F)(F)F)c3)c(F)c2)ccn1,–,inactive and 16.4 µM (active),–
O=C(c1ccc(F)c(F)c1Nc1ccc(I)cc1F)N1CC(O)([C@H]2CCCCN2)C1,–,20.9 µM (active),–
CN(C)c1ccccc1CN1CCCN(Cc2ccccc2N(C)C)C1c1ccncc1,–,–,-14% (inactive)
Cc1cccc(-c2[nH]c(C(C)(C)C)nc2-c2ccc3c(c2)OCO3)n1,–,10.3 µM (active),–
CN(C)CCN(Cc1ccc(Cl)cc1)c1ccccn1,–,inactive,–
CN(CC=CC#CC(C)(C)C)Cc1cccc2ccccc12,inactive,–,–
CN1C(=O)C(Cc2c[nH]c3ccccc23)NC1=S (stereo not drawn),–,inactive,–
CCCCCCOC(=O)N=C(N)c1ccc(NCc2nc3cc(C(=O)N(CCC(=O)OCC)c4ccccn4)ccc3n2C)cc1,–,–,8.81% (inactive)
CCCCC[C@H](O)C=C[C@H]1[C@H](O)CC(=O)[C@H]1CC=CCCCC(=O)O,inactive,–,–
CC(C)C[C@@H](C(=O)N[C@H](C(=O)OC1CCCC1)c1ccccc1)[C@H](O)C(=O)NO,–,20.9 µM (active),–
CCN(CC)CCCCNc1nc2cc(Cl)c(Cl)cc2nc1-c1ccc(-c2cccs2)s1,–,9.35 µM (active),–
Cc1cnc(-c2cc(N3CCN(C(=O)CCS(C)(=O)=O)CC3)ncc2Cl)c(C)c1,–,inactive,–
CCNC(=O)[C@H]1O[C@@H](n2cnc3c(N)nc(NCCc4ccc(CCC(=O)O)cc4)nc32)[C@H](O)[C@H]1O,inactive,–,–
Cc1c(-c2cccc3c(CCCOc4cccc5ccccc45)c(C(=O)O)n(Cc4cccnc4)c23)c(COc2ccc(N3CCN([S+](=O)([O-])N(C)C)CC3)cc2)nn1C,–,–,-1.34% (inactive)
O=c1cc(-c2ccc(O)c(O)c2)oc2cc(O)cc(O)c12,–,–,5.31% (inactive)
C[C@]12C=CC(=O)C=C1CC[C@@H]1[C@@H]2[C@@H](O)C[C@@]2(C)[C@@H]1CC[C@]2(O)C(=O)CO,inactive,–,–
CN[C@H]1[C@@H](O[C@@H]2[C@H](O[C@@H]3[C@@H](O)[C@@H](O)[C@@H](N=C(N)N)[C@@H](O)[C@@H]3N=C(N)N)O[C@H](C)[C@@]2(O)C=O)O[C@@H](CO)[C@@H](O)[C@H]1O,–,–,9.82% [at 9.29 µM] (inactive)

# Experiment: NS1 protein of Zika virus - qHTS assay to identify small molecule inhibitors in human HEK 293 cells (AID 1347053); also: nearly all actives have a fitted effect of over 55% in size;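 as to activity change, negative = inhibition: plate controls were infected untreated cells for no effect and uninfected cells for full effect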
# Conditions: HEK293 ZIKV MR766 infection, NS1 TR-FRET, 24 h; series mostly up to 46.1 µM; activity change, negative = inhibition: at the top concentration
# Method in brief: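 Compound-treated (1 h pre-infection) HEK 293 cells infected with ZIKV MR766, MOI = 0.5; after 24 h at 37 C, NS1 read by TR-FRET; data normalized to uninfected and infected controls.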
SMILES,"activity change, negative = inhibition",Potency
Cc1cnc(CNC(=O)c2c(=O)c3ccc(N4CCCN(C)CC4)nc3n3c2sc2ccccc23)cn1,26.1% [at 20.1 µM] (inactive),–
O=c1[nH]c(=O)n([C@H]2C[C@@H](O)[C@@H](CO)O2)cc1I,6.29% (inactive),–
COc1ccc2cc1Oc1ccc(cc1)C[C@H]1c3cc(c(OC)cc3CCN1C)Oc1c(OC)c(OC)cc3c1[C@H](C2)N(C)CC3,-7.26% (inactive),–
O=C(CCCN1CCN(c2ccc(F)cc2)CC1)NC1c2ccccc2CSc2ccccc21 (stereo not drawn),3.23% (inactive),–
CN(C(Cc1ccc(OS(=O)(=O)c2cccc3cnccc23)cc1)C(=O)N1CCN(c2ccccc2)CC1)S(=O)(=O)c1cccc2cnccc12 (stereo not drawn),-0.812% (inactive),–
Cc1[nH]c(C=C2C(=O)Nc3ccc(S(=O)(=O)N(C)c4cccc(Cl)c4)cc32)c(C)c1C(=O)N1CCN(C)CC1,18.3% (inactive),–
CN(C)CC[C@H](CSc1ccccc1)Nc1ccc(S(=O)(=O)NC(=O)c2ccc(N3CCN(Cc4ccccc4-c4ccc(Cl)cc4)CC3)cc2)cc1[N+](=O)[O-],0.393% (inactive),–
Cc1csc(-c2nnc(Nc3ccc(Oc4ncccc4-c4ccnc(N)n4)cc3)c3ccccc23)c1,10.7% (inactive),–
Cc1nc(NC(=O)N2CCC[C@@H]2C(N)=O)sc1-c1csc(C(C)(C)C)n1,3.88% (inactive),–
COc1cc2nc(-c3cc(F)ccc3O)nc(N[C@@H]3CNC[C@@H]3C(C)(C)O)c2cc1OC,–,9.35 µM (active)
C[C@@H](NC(=O)c1ncnc(N)c1Cl)c1ncc(C(=O)Nc2cc(C(F)(F)F)c(Cl)cn2)s1,3.62% (inactive),–
O=c1[nH]nc(OCCCc2ccc(Cl)cc2)c(NCc2cccnc2)c1Br,-8.56% (inactive),–
C=C1[C@H](n2cnc3c(=O)[nH]c(N)nc32)C[C@H](O)[C@H]1CO,13.3% (inactive),–
O=C1NC(=O)C(c2cnc3ccccn23)=C1c1cn2c3c(cccc13)CN(C(=O)N1CCOCC1)CC2,–,0.59 µM (active)
CCCCC(C=O)NC(=O)C(CC(C)C)NC(=O)OCc1ccccc1 (stereo not drawn),3.2% (inactive),–

# Experiment: qHTS of pediatric cancer cell lines to identify multiple opportunities for drug repurposing: Primary screen for TC32 cells (AID 1347089); also: nearly all actives have a fitted effect of over 60% in size; as to activity change, negative = cytotoxic: % is scaled to controls: 0 for no effect and ±100 for the full control effect
# Conditions: TC32 Ewing sarcoma viability, CellTiter-Glo luminescence, 48 h; series mostly up to 45.8 µM; activity change, negative = cytotoxic: at the top concentration
# Method in brief: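 Measured quantity: luminescence from CellTiter-Glo, reflecting metabolically active TC32 cells following 48 h of compound. Curves came straight from multi-point titrations, with 8 or 11 points in primary and 11 in confirmatory screening.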
SMILES,"activity change, negative = cytotoxic",Potency
N#CC(c1ccnc(NCCc2cccnc2)n1)c1nc2ccccc2s1 (stereo not drawn),0.331% (inactive),–
Cn1c(=O)c(-c2c(Cl)cccc2Cl)cc2cnc(Nc3cccc(C(=O)O)c3)nc21,4.4% (inactive),–
C[C@@H]1CCO[C@H]2Cn3cc(C(=O)NCc4ccc(F)cc4F)c(=O)c(O)c3C(=O)N12,-3.63% (inactive),–
CN1CCC(COc2cnc(-c3cccc(Cn4nc(-c5cccc(C#N)c5)ccc4=O)c3)nc2)CC1,-0.523% (inactive),–
CNC(=O)c1cc(Oc2ccc(NC(=O)Nc3ccc(Cl)c(C(F)(F)F)c3)c(F)c2)ccn1,9.63% (inactive),–
O=C(c1ccc(F)c(F)c1Nc1ccc(I)cc1F)N1CC(O)([C@H]2CCCCN2)C1,4.65% (inactive),–
CN(C)c1ccccc1CN1CCCN(Cc2ccccc2N(C)C)C1c1ccncc1,7.77% (inactive),–
Cc1cccc(-c2[nH]c(C(C)(C)C)nc2-c2ccc3c(c2)OCO3)n1,–,8.29 µM (active)
CN(C)CCN(Cc1ccc(Cl)cc1)c1ccccn1,-7.45% (inactive),–
CN(CC=CC#CC(C)(C)C)Cc1cccc2ccccc12,12.2% (inactive),–
CN1C(=O)C(Cc2c[nH]c3ccccc23)NC1=S (stereo not drawn),-0.659% (inactive),–
CCCCCCOC(=O)N=C(N)c1ccc(NCc2nc3cc(C(=O)N(CCC(=O)OCC)c4ccccn4)ccc3n2C)cc1,6.42% (inactive),–
CCCCC[C@H](O)C=C[C@H]1[C@H](O)CC(=O)[C@H]1CC=CCCCC(=O)O,-0.446% (inactive),–
CC(C)C[C@@H](C(=O)N[C@H](C(=O)OC1CCCC1)c1ccccc1)[C@H](O)C(=O)NO,-10.5% (inactive),–
CCN(CC)CCCCNc1nc2cc(Cl)c(Cl)cc2nc1-c1ccc(-c2cccs2)s1,-6.84% (inactive),–
Cc1cnc(-c2cc(N3CCN(C(=O)CCS(C)(=O)=O)CC3)ncc2Cl)c(C)c1,8.01% (inactive),–
C[C@@H](NC(=O)c1ncnc(N)c1Cl)c1ncc(C(=O)Nc2cc(C(F)(F)F)c(Cl)cn2)s1,4.49% (inactive),–
CCNC(=O)[C@H]1O[C@@H](n2cnc3c(N)nc(NCCc4ccc(CCC(=O)O)cc4)nc32)[C@H](O)[C@H]1O,8.81% (inactive),–
Cc1c(-c2cccc3c(CCCOc4cccc5ccccc45)c(C(=O)O)n(Cc4cccnc4)c23)c(COc2ccc(N3CCN([S+](=O)([O-])N(C)C)CC3)cc2)nn1C,-7.71% (inactive),–
O=c1cc(-c2ccc(O)c(O)c2)oc2cc(O)cc(O)c12,10.9% (inactive),–
C[C@]12C=CC(=O)C=C1CC[C@@H]1[C@@H]2[C@@H](O)C[C@@]2(C)[C@@H]1CC[C@]2(O)C(=O)CO,6.47% (inactive),–
CN[C@H]1[C@@H](O[C@@H]2[C@H](O[C@@H]3[C@@H](O)[C@@H](O)[C@@H](N=C(N)N)[C@@H](O)[C@@H]3N=C(N)N)O[C@H](C)[C@@]2(O)C=O)O[C@@H](CO)[C@@H](O)[C@H]1O,6.69% [at 9.17 µM] (inactive),–
